Results on one molecule are retold here after PubChem BioAssay AID743088 (The Scripps Research Institute Molecular Screening Center, 2013).

For the assay, the system named is Rolipram. As to the kind of experiment: off-target binding across receptor panel, profiling panel, selectivity assay for AVPR1a antagonist project, biochemical, Panlabs HitProfilingScreen (AID 743088). As to conditions: Panlabs radioligand binding panel, 30 targets, at 10 µM, stronger effect = higher value.

A number with no mark means an inactive call.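 How the source made its calls: active means binding inhibited by at least 50%, or stimulated by at least 50%, shown as inhibition of -50% or lower; inactive means the rest.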

In the case of `O=C(C1CCN(c2ccc(Cl)cn2)CC1)N(CC1CC1)c1ccc(Cl)cc1`, the inhibition of binding is -3%.
